This passage reports composite z-score and z-score results from PubChem BioAssay.

Test [1] deals with Wnt5a (protein binding on small-molecule microarray). Briefly: small molecules binding Wnt5a protein – biophysical, small-molecule microarray, 635/667 nm fluorescence, primary screen (AID 1142).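 Further: fluorescence read at 667 nm with signal to noise per printed feature.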 The following applies: 635 nm fluorescence, higher = more signal.
The nature of test [2]: ATP-based viability of Huh7 replicon cells – cell-based, CellTiter-Glo luminescence, basal, 48 h, cytotoxicity control for HCV replication inhibitor project, primary screen (AID 1143).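 Further: Huh7 hepatoma cells carrying a hepatitis C replication reporter with no stimulus; test concentration not given here.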 The settings on record: higher = more signal, called active from +8 up or from −8 down.
Test [3] is described as follows: Pseudomonas biofilm growth suppression – PAO1 strain, BacTiter-Glo luminescence, LB-PBS, primary screen (AID 1144). The settings on record: P. aeruginosa PAO1 biofilm, 12 h, higher = more signal.
Test [4] is described as follows: basal CRE-LacZ reporter activity in PC12 – cell-based, unstimulated, primary screen (AID 1145). The settings on record: no forskolin, luminescence, 4.5 h, higher = more signal, called active from +8 up or from −8 down.
Test [5] in a line: forskolin-driven CRE-LacZ activity in PC12 – cell-based, CRE-LacZ reporter, forskolin-stimulated, primary screen (AID 1146).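 Further: PC12 cells with 6xCRE LacZ reporter stimulated by forskolin 10 µM; beta-galactosidase reporter signal reflecting CREB driven transcription.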 The following applies: luminescence, 4.5 h, higher = more signal, called active from +8 up or from −8 down.
In test [6] the target is Streptavidin (Streptomyces avidinii) (UniProt P22629). Briefly: compounds binding control protein streptavidin – biophysical, small-molecule microarray, 635/667 nm fluorescence, artefact control for SMM compound annotation, primary screen (AID 1147).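 Further: signal reflects streptavidin binding to arrayed compounds as a control protein.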 The following applies: higher = more signal.
Streptavidin (Streptomyces avidinii), sequence (P22629 whole entry, looked up): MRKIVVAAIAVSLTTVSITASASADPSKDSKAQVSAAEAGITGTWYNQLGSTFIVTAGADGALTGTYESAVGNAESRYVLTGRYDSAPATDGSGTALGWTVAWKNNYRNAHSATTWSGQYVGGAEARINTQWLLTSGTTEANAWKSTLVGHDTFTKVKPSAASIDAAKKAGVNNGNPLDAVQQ
Test [7] in a line: probe aInhba binding on compound microarray – biochemical, small-molecule microarray, 635/667 nm fluorescence, primary screen (AID 1148).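 Further: score merges 667nm spot fluorescence with signal-to-noise for antibody binding to printed compounds.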 The settings on record: higher = more signal.
In test [8] the target is Torsin-1A (Homo sapiens) (UniProt O14656). The test is described as follows: TOR1A wild-type binding on microarray – cell lysate, small-molecule microarray, lysate, 635/667 nm, primary screen (AID 1149). The settings on record: COS7 hTOR1A-WT lysate, 635 nm fluorescence, higher = more signal.
Torsin-1A (Homo sapiens), sequence (O14656 whole entry, looked up): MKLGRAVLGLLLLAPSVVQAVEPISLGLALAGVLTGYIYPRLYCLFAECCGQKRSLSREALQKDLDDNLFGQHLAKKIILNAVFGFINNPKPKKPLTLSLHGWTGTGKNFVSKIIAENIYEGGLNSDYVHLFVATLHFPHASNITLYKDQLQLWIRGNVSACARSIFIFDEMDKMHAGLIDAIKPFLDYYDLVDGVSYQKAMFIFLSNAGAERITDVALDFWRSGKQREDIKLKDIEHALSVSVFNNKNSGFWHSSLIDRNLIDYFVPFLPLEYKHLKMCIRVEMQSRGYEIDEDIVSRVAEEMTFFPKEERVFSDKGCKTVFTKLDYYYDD
For test [9] the target is unchanged. The test is described as follows: torsin A mutant lysate binding on microarrays – cell lysate, small-molecule microarray, COS7 lysate, 635/667 nm fluorescence, primary screen (AID 1150).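 Further: score pools 667 nm emission and signal to noise measuring lysate protein binding.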 The following applies: COS7 hTOR1A mutant lysate, 635 nm fluorescence, higher = more signal.
Test [10] has as its system Sonic hedgehog protein (Shh). The test is described as follows: Sonic hedgehog microarray binding compounds – biochemical, small-molecule microarray, 635/667 nm fluorescence, primary screen (AID 1151).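 Further: Shh protein binding to compounds spotted on small-molecule microarray slides; score combines spot fluorescence intensity with signal-to-noise across triplicate slides.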 The following applies: 635 nm fluorescence, higher = more signal.

Calls of active or inactive are those of the source. Unless noted, how the calls were made is not given here.

Consider `C=C(COC)/C(=C/C[C@H](OC(C)=O)c1ccccc1OCCO)c1cnc2ccccc2c1`, for which the composite z-score in test [1] is 0.704; in test [6], 0.351; in [7] it was 0.0183; in the test with Torsin-1A (Homo sapiens) [8], 0.0548; with Torsin-1A (Homo sapiens) [9] it was 0.794; in test [10], 1.65. Further, the z-score is -0.0339 (inactive) in test [2], -0.543 (inactive) in test [3], 0.131 (inactive) in test [4] and 0.128 (inactive) in test [5].
`C=CCOC(=O)[C@@H]1[C@H]2C(=O)O[C@H](c3ccccc3)[C@H](c3ccccc3)N2[C@H](c2ccc(OCCOC(=O)[C@H]3C[C@H]4C(=O)N[C@@H](CCCC[N+](C)(C)C)C(=O)N4[C@H]3c3cccc(OCCO)c3)cc2)[C@@]12C(=O)Nc1ccc(I)cc12`: the composite z-score in test [1] amounted to 0.662; in test [6], 0.128; in [7] it was 0.115; in the test with Torsin-1A (Homo sapiens) [8] it was 0.559; with Torsin-1A (Homo sapiens) [9] it was 0.327; in [10], 1.89. Also, the z-score in [2] was -0.693 (inactive); in [3], -0.0854 (inactive); in test [4] it was 0.289 (inactive); in test [5] it was -0.464 (inactive).
As to `COC(=O)[C@@]1(Cc2ccc(OC)cc2)[C@H]2c3cc(C(=O)N4CCCC4)n(CCc4ccccn4)c3C[C@H]2CN1C(=O)c1ccccc1`, the composite z-score in test [1] was -0.249; in test [6], 0.698; in test [7], -0.0332; with Torsin-1A (Homo sapiens) [8], -0.166; with Torsin-1A (Homo sapiens) [9] it was 1.1; in [10], 0.429. Besides, the z-score in [2] is -0.784 (inactive); in [3], -0.304 (inactive); in [4], 0.201 (inactive); in [5], 0.404 (inactive).
In the case of `Cc1ccc(S[C@]2(C(=O)NCc3ccccc3)CC(=O)N(Cc3cc(C(F)(F)F)cc(C(F)(F)F)c3)[C@@H]2c2ccc(CO)cc2)cc1`, the composite z-score in test [1] is -0.492; in test [6] it was -0.684; in test [7], -0.126; with Torsin-1A (Homo sapiens) [8] it was -1.3; in the test with Torsin-1A (Homo sapiens) [9] it was -0.755; in [10], 0.824. In addition, the z-score in [2] is -0.0639 (inactive); in [3], 0.315 (inactive); in test [4] it was 0.829 (inactive); in test [5], 1.21 (inactive).
With `O=C1C2C=CC(C(O)C3CC=CCC3)N(n3cnnc3)C2C(=O)N1Cc1ccccc1` (stereo not given), the composite z-score in test [1] is -0.149; in test [6] it was 0.0704; in test [7], -0.128; with Torsin-1A (Homo sapiens) [8] it was 0.187; with Torsin-1A (Homo sapiens) [9], -0.0519; in test [10] it was -0.183. Also, the z-score is 0.227 (inactive) in test [2], 0.356 (inactive) in test [3], 0.332 (inactive) in test [4] and 0.705 (inactive) in [5].
Regarding `C=CCNC(=O)[C@@H]1[C@H]2C(=O)O[C@H](c3ccccc3)[C@H](c3ccccc3)N2[C@H](c2ccccc2OCCO)[C@@]12C(=O)N(C(=O)OCCOC)c1ccc(C#CCC(C(=O)OC)C(=O)OC)cc12`, the composite z-score is 0.978 in [1]; 1.63 in test [6]; 0.86 in test [7]; 0.612 with Torsin-1A (Homo sapiens) [8]; 1.56 with Torsin-1A (Homo sapiens) [9]; 2.04 in test [10]. Also, the z-score was -5.68 (inactive) in [2], 0.0376 (inactive) in test [3], -0.195 (inactive) in test [4] and -0.569 (inactive) in test [5].
Turning to `COc1ccc([Si](C)(C)[C@@H]2[C@@H](CCO)O[C@]3(C(=O)N(Cc4ccc(N5C(=O)c6cccc7cccc5c67)cc4)c4ccccc43)[C@H]2C)cc1`, the composite z-score in [1] was -0.404; in test [6] it was -0.376; in test [7], -0.0791; in the test with Torsin-1A (Homo sapiens) [8], -0.565; with Torsin-1A (Homo sapiens) [9], -0.535; in test [10], 0.0554. Also, the z-score in test [2] is -6.09 (inactive); in [3], -0.0686 (inactive); in test [4] it was 4.11 (inactive); in test [5], 0.201 (inactive).
As to `C=CCCN(CC#C[C@H]1Oc2ccccc2S(=O)(=O)N2CCC[C@@H]12)S(=O)(=O)c1ccc(C)cc1`, the composite z-score was 0.264 in test [1]; -0.198 in test [6]; -0.0471 in test [7]; 0.554 with Torsin-1A (Homo sapiens) [8]; -0.109 with Torsin-1A (Homo sapiens) [9]; 0.624 in [10]. The z-score in test [2] is -1.57 (inactive); in test [3], 0.592 (inactive); in test [4], 0.761 (inactive); in [5], 3.31 (inactive).
On to `O=C1OCCC=C[C@H]2OC34C=CCN(CCN5CCOCC5)C(=O)[C@H]3N(CCO)C(=O)[C@@H]4C12` (stereo not given in full), for which the composite z-score in test [1] is -0.141; in [6], -0.983; in test [7], -0.168; with Torsin-1A (Homo sapiens) [8], -0.23; with Torsin-1A (Homo sapiens) [9], 0.0141; in test [10] it was 0.731. Besides, the z-score is 0.473 (inactive) in test [2], 0.329 (inactive) in test [3], -0.358 (inactive) in test [4] and -0.0338 (inactive) in test [5].
Take `C=CCC(OC(C)=O)[C@@H]1[C@@H](N(Cc2ccc(-c3cccc(C(F)(F)F)c3)o2)C(=O)c2ccc(C)cc2)c2cc(OCCCO)ccc2N1C(=O)c1ccc2ccccc2n1` (stereo not given in full): the composite z-score in test [1] was 0.0861; in test [6] it was 0.256; in [7], -0.151; in the test with Torsin-1A (Homo sapiens) [8], -0.138; in the test with Torsin-1A (Homo sapiens) [9], 0.114; in test [10], 0.978. Also, the z-score in test [2] was 0.0775 (inactive); in test [3], -0.293 (inactive); in [4] it was 0.395 (inactive); in [5], -0.0797 (inactive).
Take `C#C[C@H](O[Si](C#CCCCCCC)(C(C)C)C(C)C)c1ccccc1`: the composite z-score is -0.348 in [1]; -0.0246 in [6]; -0.17 in test [7]; 0.236 with Torsin-1A (Homo sapiens) [8]; 0.0769 with Torsin-1A (Homo sapiens) [9]; -0.102 in test [10]. Also, the z-score in test [2] was -0.0715 (inactive); in [3], 0.0625 (inactive); in [4], 0.353 (inactive); in test [5] it was 0.262 (inactive).
As to `CN(C)CCCC[C@@H]1NC(=O)[C@H]2C[C@@H](C(=O)NCCCCCNC(=O)CS)[C@@H](c3ccc(O)cc3)N2C1=O`, the composite z-score was -0.22 in [1]; -0.175 in test [6]; -0.208 in [7]; -0.217 in the test with Torsin-1A (Homo sapiens) [8]; 0.239 in the test with Torsin-1A (Homo sapiens) [9]; 0.0878 in test [10]. The z-score in test [2] is -0.0046 (inactive); in [3] it was -0.315 (inactive); in test [4], 0.683 (inactive); in test [5], -0.0503 (inactive).
With `O=C(N1CCCCC1)[C@]1(CCS(=O)(=O)c2ccccc2)N=C(c2ccc(OCCCO)cc2)O[C@@H]1c1ccccc1`, the composite z-score in test [1] was 0.497; in [6] it was 0.721; in test [7] it was 0.461; in the test with Torsin-1A (Homo sapiens) [8] it was 0.608; with Torsin-1A (Homo sapiens) [9] it was 0.885; in test [10], 0.624. Also, the z-score in test [2] is -5.48 (inactive); in test [3], 0.13 (inactive); in test [4], 1.16 (inactive); in test [5] it was -0.526 (inactive).
As for `C=C(CCCC)C(=O)CC[C@H](OC(=O)c1ccccc1-c1ccccc1C(=O)O)c1ccc(CO)o1`, the composite z-score is 0.123 in test [1]; 1.5 in [6]; 0.0154 in [7]; 0.472 with Torsin-1A (Homo sapiens) [8]; 0.622 with Torsin-1A (Homo sapiens) [9]; 1.99 in test [10]. In addition, the z-score in [2] is 0.0343 (inactive); in test [3], -0.976 (inactive); in [4], -0.177 (inactive); in [5], -0.56 (inactive).
